Measured values taken from the supplement of paper PMC6279402.
± gives the standard deviation of the averaged measurements.

Test system: A549
Assay: relative viability (normalised to negative control = 1, bortezomib = 0) (fraction); higher = less cytotoxic
Details: inflammatory serum-free RHB-A with cytokines + LPS, 5 d + 24 h CellTiter-Blue
Experimental: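 A549 KRAS-mutant NSCLC cells, pre-treated 5 µM GSK126 or vehicle (DMSO), were seeded at 250 cells/well in 384-well plates in serum-free RHB-A medium with inflammatory cytokines/LPS and treated with Selleck kinase inhibitor and NCI oncology compounds at 30 or 300 nM in triplicate, refreshed at 48 h. Viability was read by CellTiter-Blue after 5 d plus 24 h and normalised per plate with cellHTS2 (mean of bortezomib positive control = 0, mean of negative control = 1).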

[1] = compound 30 nM, GSK126 pretreatment: 5 uM GSK126
[2] = compound 30 nM, GSK126 pretreatment: none (vehicle)
[3] = compound 300 nM, GSK126 pretreatment: 5 uM GSK126
[4] = compound 300 nM, GSK126 pretreatment: none (vehicle)

| SMILES | relative viability [1] | relative viability [2] | relative viability [3] | relative viability [4] |
| --- | --- | --- | --- | --- |
| O=c1[nH]c(=O)n([C@H]2C[C@H](O)[C@@H](CO)O2)cc1F [Floxuridine] | 0.895 ± 0.018 | 0.886 ± 0.058 | 0.903 ± 0.037 | 0.908 ± 0.05 |
| Cc1cc(Nc2cc(CN3CCOCC3)c3nc(C)c(Cc4ccc(Cl)cc4F)n3n2)n[nH]1 | 0.974 ± 0.13 | 0.988 ± 0.062 | 1.24 ± 0.078 | 1.23 ± 0.03 |
| Oc1ncnc2[nH]ncc12 [Allopurinol] | 0.988 ± 0.076 | 0.996 ± 0.03 | 0.952 ± 0.11 | 0.974 ± 0.066 |
| CO[C@H]1C[C@@H]2CC[C@@H](C)[C@@](O)(O2)C(=O)C(=O)N2CCCC[C@H]2C(=O)O[C@H]([C@H](C)C[C@@H]2CC[C@@H](OC(=O)C(C)(CO)CO)[C@H](OC)C2)CC(=O)[C@H](C)/C=C(\C)[C@@H](O)[C@@H](OC)C(=O)[C@H](C)C[C@H](C)/C=C/C=C/C=C/1C [CCI-779; Temsirolimus] | 0.532 ± 0.038 | 0.541 ± 0.034 | 0.46 ± 0.069 | 0.531 ± 0.028 |
| COc1cccc2cc(-c3nc(C4CCC(C(=O)O)CC4)n4ncnc(N)c34)[nH]c12 (stereo not given) | 0.815 ± 0.016 | 0.797 ± 0.045 | 0.588 ± 0.07 | 0.718 ± 0.055 |
| O=C(CCBr)N1CCN(C(=O)CCBr)CC1 [Pipobroman] | 0.735 ± 0.045 | 0.705 ± 0.026 | 0.725 ± 0.096 | 0.822 ± 0.12 |
| Nc1nc(N)c2nc(-c3cccc(O)c3)c(-c3cccc(O)c3)nc2n1 | 0.719 ± 0.028 | 0.683 ± 0.014 | 0.664 ± 0.14 | 0.776 ± 0.075 |
| NC(=O)Nc1cc(-c2cccc(F)c2)sc1C(=O)N[C@H]1CCCNC1 | 0.407 ± 0.061 | 0.389 ± 0.034 | 0.253 ± 0.082 | 0.194 ± 0.021 |
| C=CC(=O)Nc1cc2c(Nc3ccc(F)c(Cl)c3)ncnc2cc1OCCCN1CCOCC1 [CI-1033(Canertinib)] | 0.602 ± 0.014 | 0.595 ± 0.017 | 0.483 ± 0.028 | 0.502 ± 0.028 |
| CNC(=O)c1cc(COc2nnc(Nc3ccc(Cl)cc3)c3ccoc23)ccn1 [Telatinib (BAY 57-9352)] | 0.896 ± 0.11 | 0.887 ± 0.073 | 0.967 ± 0.13 | 0.91 ± 0.13 |
